Values without a mark were called inactive. Inconclusive results are not listed. The source made the active and inactive calls. Unless noted, the call rests on the fitted dose curve; in most records, active means well fitted curve in the direction sought with a large enough effect in the repeat runs; inconclusive means weak or mixed curves; inactive means no such curve, though single readings can be large; an effect the other way counts as inactive or inconclusive.

The nature of assay [1]: Caspase-3/7 induction in HepG2 cells by small molecules, qHTS assay (AID 1346978). Further: nearly all actives have a fitted effect of over 15% in size. A digest of the protocol: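 Caspase-3/7 induction was measured by Caspase-Glo 3/7 luminescence (30 min, room temperature) after a 17 hr compound exposure of wild-type HepG2 cells seeded at 2,000 per well and pre-incubated 5 hr.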
Assay [2] can be described thus: Caspase-3/7 induction in CHO-K1 cells by small molecules, qHTS assay (AID 1346980). Further: nearly all actives have a fitted effect of over 15% in size. A digest of the protocol:
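Luminescent Caspase-Glo 3/7 read (30min, room temperature) quantified apoptosis induction. Cells were wild-type CHO-K1, treated with compound for 17hr at 37 C and 5% CO2.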
For orientation: In qHTS, concentration-response curves come from the screen itself.

Assay [3] can be described thus: Caspase-3/7 induction in HepG2 cells by small molecules, qHTS cell viability counter screen (AID 1346981). Further: nearly all actives have a fitted effect of over 30% in size. Further: potency means the concentration at half of the fitted maximal effect. In short, it runs like this:
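CellTiter-Fluor fluorescence measured viability in the same wells used for Caspase-Glo 3/7. HepG2 (wild type) at 2,000 cells/well were pre-incubated 5 hr, dosed, and given reagent at 16 hr, with 1 hr further at 37C.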

Assay [4] addresses Nuclear receptor subfamily 1 group I member 2 (Homo sapiens) (UniProt O75469). In words: Human pregnane X receptor (PXR) small molecule agonists, qHTS assay (AID 1346982). Further: nearly all actives have a fitted effect of over 35% in size. Further: potency means the concentration at half of the fitted maximal effect. In short, it runs like this: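 Agonist mode: luminescence from ONE-Glo after 24 h compound exposure at 37C in HepG2 cells carrying hPXR-responsive CYP3A4 luciferase, plated in charcoal-stripped serum medium 5 h beforehand.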

The target in assay [5] is Acetylcholinesterase (Homo sapiens) (UniProt P22303). As to the kind of experiment: Acetylcholinesterase (AChE) small molecule antagonists: colormetric cell-based qHTS assay (AID 1347395; calls by dose curve; further: nearly all actives have a fitted effect of over 30% in size). A digest of the protocol:
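Neuroblastoma line SH-SY5Y supplied the enzyme; cells were preincubated with compound for 30 min at 37 C and 5% CO2. Acetylthiocholine with DTNB was then added for 90 min at 37 C, and thiocholine was measured by colour.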

Assay [6] shares this target. As to the kind of experiment: Acetylcholinesterase (AChE) small molecule antagonists: enzyme-based qHTS assay (AID 1347397; calls by dose curve; further: nearly all actives have a fitted effect of over 55% in size). The note with it: Potency: AChE enzyme activity inhibition. A digest of the protocol: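 Colorimetric DTNB readout of acetylthiocholine hydrolysis, 10 min at room temperature, after 30 min room-temperature exposure of 50 mU/mL recombinant human enzyme to compound; DMSO vehicle control.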

The target is the same in assay [7]. In words: Acetylcholinesterase (AChE) small molecule antagonists: fluorescence cell-based qHTS assay (AID 1347398; calls by dose curve; further: nearly all actives have a fitted effect of over 50% in size; further: potency means the concentration at half of the fitted maximal effect). Conditions: Potency: AChE activity. In short, it runs like this: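 Cellular AChE activity read as thiocholine from acetylthiocholine hydrolysis, detected by Thiolite Green fluorescence at 490/520 nm after 40 min at room temperature. Compounds were pre-incubated 30 min at 37 C on adherent SH-SY5Y cells.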

Assay [8] has the same target. In words: Acetylcholinesterase (AChE) small molecule antagonists: enzyme-based qHTS assay with human liver microsomes (AID 1347399; calls by dose curve; further: nearly all actives have a fitted effect of over 60% in size). Conditions: Potency: qHTS inhibition. In short, it runs like this:
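Recombinant human AChE (50 mU/mL in the enzyme mix) and human liver microsomes (0.25 mg/mL final) were preincubated with compound and NADPH (0.25 mg/mL final) for 30 min at 37 C. Acetylthiocholine/DTNB was then added; thiocholine was read colorimetrically after 10 min at room temperature.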

Assay [9] concerns the target Cytochrome P450 2C9 (Homo sapiens) (UniProt P11712). As to the kind of experiment: Cytochrome P450 Family 2 Subfamily C Member 9 (CYP2C9) small molecule antagonists: luciferase reporter qHTS assay (AID 1671198). Further: nearly all actives have a fitted effect of over 50% in size. Further: potency means the concentration at half of the fitted maximal effect. In short, it runs like this: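 Enzyme-substrate mix preincubated with compound 10 min at room temperature; reaction started with NADPH regeneration solution, 1 h 37C. Luminescent luciferin product read after 20 min detection reagent.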
(A reporter such as luciferase makes a cellular process visible.)

The target in assay [10] is Cytochrome P450 1A2 (Homo sapiens) (UniProt P05177). In words: Cytochrome P450 Family 1 Subfamily A Member 2 (CYP1A2) small molecule antagonists: luciferase reporter qHTS assay (AID 1671199). Further: nearly all actives have a fitted effect of over 50% in size. Further: potency means the concentration at half of the fitted maximal effect. In short, it runs like this: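 Luminescence from luciferin formed by CYP1A2 from a proluciferin substrate, read 20 min after detection reagent. Compound was pre-incubated 10 min with enzyme-substrate, and reaction started with NADPH regeneration solution for 1 h at room temperature; furafylline control.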

Assay [11] deals with Voltage-gated inwardly rectifying potassium channel KCNH2 (Homo sapiens) (UniProt Q12809). In words: Human Ether-a-go-go-Related Gene (hERG) channel small molecule antagonists: fluorescence cell-based qHTS assay (AID 1671200). Further: nearly all actives have a fitted effect of over 50% in size. Further: potency means the concentration at half of the fitted maximal effect. In short, it runs like this: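 Measured: Tl+ flux via fluorescence (480/540 nm) in hERG-expressing U2OS cells after 1 h dye loading at room temperature.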

The target of assay [12] is Cytochrome P450 3A4 (Homo sapiens) (UniProt P08684). As to the kind of experiment: Cytochrome P450 Family 3 Subfamily A Member 4 (CYP3A4) small molecule antagonists: luciferase reporter qHTS assay (AID 1671201). Further: nearly all actives have a fitted effect of over 50% in size. Further: potency means the concentration at half of the fitted maximal effect. A digest of the protocol:
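Setup: enzyme-substrate mix, compound pin transfer, 10 min RT. Reaction: NADPH regeneration solution, 1 h RT. Readout: detection reagent stops turnover, luminescence measured after 20 min, expressed in relative luminescence units.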

Assay [13] deals with Cytochrome P450 2D6 (Homo sapiens) (UniProt P10635). In words: Cytochrome P450 Family 2 Subfamily D Member 6 (CYP2D6) small molecule antagonists: luciferase reporter qHTS assay (AID 1671196). Further: nearly all actives have a fitted effect of over 50% in size. Further: potency means the concentration at half of the fitted maximal effect. In short, it runs like this: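 CYP2D6 activity was followed as luminescence from its luciferin product after a 1 h NADPH-driven reaction at room temperature. Enzyme-substrate mix and compound were pre-incubated for 10 min, and the signal was read 20 min after adding detection reagent.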

Assay [14] concerns the target Cytochrome P450 2C19 (Homo sapiens) (UniProt P33261). As to the kind of experiment: Cytochrome P450 Family 2 Subfamily C Member 19 (CYP2C19) small molecule antagonists: luciferase reporter qHTS assay (AID 1671197). Further: potency means the concentration at half of the fitted maximal effect; nearly all actives have a fitted effect of over 65% in size. In short, it runs like this:
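P450-Glo CYP2C19 screening system; proluciferin substrate; DMSO compound stocks; 10 min RT preincubation; NADPH regeneration, 1 h at 37C; luciferin detection reagent, 20 min RT; luminescence as RLU.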

Cytochrome P450 1A2 (Homo sapiens), sequence (P05177 whole entry, looked up): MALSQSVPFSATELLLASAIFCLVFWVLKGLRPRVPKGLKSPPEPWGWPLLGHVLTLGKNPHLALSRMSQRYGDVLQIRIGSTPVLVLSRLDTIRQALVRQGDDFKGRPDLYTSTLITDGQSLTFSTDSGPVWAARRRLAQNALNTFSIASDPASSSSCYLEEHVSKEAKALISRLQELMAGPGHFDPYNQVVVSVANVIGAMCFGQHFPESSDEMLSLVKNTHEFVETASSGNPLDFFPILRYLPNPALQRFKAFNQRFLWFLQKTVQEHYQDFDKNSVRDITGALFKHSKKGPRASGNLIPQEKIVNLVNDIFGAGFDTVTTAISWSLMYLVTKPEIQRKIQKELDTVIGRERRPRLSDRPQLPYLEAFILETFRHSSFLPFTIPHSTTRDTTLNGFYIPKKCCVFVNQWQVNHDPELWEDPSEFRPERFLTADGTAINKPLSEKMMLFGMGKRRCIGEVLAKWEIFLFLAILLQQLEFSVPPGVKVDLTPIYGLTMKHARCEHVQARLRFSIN
Cytochrome P450 2C19 (Homo sapiens), sequence (P33261 whole entry, looked up): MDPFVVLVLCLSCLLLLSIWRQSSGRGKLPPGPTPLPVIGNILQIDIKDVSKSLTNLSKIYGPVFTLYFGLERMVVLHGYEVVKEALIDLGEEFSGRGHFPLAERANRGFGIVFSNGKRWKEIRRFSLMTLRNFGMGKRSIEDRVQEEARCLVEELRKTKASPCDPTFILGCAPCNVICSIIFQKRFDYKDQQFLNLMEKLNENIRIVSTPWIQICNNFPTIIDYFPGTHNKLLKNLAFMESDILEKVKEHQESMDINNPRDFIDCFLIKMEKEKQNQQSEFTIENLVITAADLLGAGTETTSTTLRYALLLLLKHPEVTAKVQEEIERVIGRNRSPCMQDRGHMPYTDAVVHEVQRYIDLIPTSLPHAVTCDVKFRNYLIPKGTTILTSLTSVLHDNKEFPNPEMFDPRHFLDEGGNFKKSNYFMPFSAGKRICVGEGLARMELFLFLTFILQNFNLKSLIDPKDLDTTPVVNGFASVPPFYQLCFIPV
Cytochrome P450 2D6 (Homo sapiens), sequence (P10635 whole entry, looked up): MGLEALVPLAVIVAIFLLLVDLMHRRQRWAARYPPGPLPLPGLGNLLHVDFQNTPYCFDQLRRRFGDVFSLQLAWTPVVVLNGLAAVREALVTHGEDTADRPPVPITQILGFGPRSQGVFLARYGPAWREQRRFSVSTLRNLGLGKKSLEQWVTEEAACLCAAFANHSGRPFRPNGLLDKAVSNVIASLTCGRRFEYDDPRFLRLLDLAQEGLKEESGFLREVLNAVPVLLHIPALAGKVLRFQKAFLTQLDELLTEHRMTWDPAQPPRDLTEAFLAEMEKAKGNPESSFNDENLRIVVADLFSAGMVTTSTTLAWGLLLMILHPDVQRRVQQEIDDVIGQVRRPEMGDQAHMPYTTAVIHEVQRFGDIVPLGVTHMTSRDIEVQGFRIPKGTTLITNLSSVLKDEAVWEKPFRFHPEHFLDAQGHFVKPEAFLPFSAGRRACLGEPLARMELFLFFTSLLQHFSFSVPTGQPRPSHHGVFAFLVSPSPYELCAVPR
Nuclear receptor subfamily 1 group I member 2 (Homo sapiens), sequence (O75469 whole entry, looked up): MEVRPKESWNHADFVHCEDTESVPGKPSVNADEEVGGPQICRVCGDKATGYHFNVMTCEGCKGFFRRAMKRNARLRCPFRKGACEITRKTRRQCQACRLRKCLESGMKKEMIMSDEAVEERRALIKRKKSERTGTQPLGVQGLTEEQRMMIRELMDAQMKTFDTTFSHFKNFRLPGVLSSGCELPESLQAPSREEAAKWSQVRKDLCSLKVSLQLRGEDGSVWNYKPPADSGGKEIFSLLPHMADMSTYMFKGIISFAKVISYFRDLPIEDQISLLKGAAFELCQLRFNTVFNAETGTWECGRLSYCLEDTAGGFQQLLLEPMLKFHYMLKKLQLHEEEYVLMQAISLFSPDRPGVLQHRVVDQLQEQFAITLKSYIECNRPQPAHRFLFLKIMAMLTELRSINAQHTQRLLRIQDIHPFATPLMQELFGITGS
Cytochrome P450 3A4 (Homo sapiens), sequence (P08684 whole entry, looked up): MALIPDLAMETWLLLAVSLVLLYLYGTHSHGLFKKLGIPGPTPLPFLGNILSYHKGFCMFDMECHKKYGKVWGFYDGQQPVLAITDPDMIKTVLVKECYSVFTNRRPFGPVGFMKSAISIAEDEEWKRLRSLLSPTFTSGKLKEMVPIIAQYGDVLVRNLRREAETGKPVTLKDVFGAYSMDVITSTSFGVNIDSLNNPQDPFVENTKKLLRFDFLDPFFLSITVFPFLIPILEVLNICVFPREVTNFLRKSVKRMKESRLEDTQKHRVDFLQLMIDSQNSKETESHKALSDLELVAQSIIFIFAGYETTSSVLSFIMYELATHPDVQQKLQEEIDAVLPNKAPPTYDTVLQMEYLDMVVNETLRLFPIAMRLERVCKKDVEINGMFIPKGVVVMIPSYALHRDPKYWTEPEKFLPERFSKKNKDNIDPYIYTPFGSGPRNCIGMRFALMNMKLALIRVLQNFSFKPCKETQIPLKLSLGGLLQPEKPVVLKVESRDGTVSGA
Voltage-gated inwardly rectifying potassium channel KCNH2 (Homo sapiens), sequence (Q12809 whole entry, looked up): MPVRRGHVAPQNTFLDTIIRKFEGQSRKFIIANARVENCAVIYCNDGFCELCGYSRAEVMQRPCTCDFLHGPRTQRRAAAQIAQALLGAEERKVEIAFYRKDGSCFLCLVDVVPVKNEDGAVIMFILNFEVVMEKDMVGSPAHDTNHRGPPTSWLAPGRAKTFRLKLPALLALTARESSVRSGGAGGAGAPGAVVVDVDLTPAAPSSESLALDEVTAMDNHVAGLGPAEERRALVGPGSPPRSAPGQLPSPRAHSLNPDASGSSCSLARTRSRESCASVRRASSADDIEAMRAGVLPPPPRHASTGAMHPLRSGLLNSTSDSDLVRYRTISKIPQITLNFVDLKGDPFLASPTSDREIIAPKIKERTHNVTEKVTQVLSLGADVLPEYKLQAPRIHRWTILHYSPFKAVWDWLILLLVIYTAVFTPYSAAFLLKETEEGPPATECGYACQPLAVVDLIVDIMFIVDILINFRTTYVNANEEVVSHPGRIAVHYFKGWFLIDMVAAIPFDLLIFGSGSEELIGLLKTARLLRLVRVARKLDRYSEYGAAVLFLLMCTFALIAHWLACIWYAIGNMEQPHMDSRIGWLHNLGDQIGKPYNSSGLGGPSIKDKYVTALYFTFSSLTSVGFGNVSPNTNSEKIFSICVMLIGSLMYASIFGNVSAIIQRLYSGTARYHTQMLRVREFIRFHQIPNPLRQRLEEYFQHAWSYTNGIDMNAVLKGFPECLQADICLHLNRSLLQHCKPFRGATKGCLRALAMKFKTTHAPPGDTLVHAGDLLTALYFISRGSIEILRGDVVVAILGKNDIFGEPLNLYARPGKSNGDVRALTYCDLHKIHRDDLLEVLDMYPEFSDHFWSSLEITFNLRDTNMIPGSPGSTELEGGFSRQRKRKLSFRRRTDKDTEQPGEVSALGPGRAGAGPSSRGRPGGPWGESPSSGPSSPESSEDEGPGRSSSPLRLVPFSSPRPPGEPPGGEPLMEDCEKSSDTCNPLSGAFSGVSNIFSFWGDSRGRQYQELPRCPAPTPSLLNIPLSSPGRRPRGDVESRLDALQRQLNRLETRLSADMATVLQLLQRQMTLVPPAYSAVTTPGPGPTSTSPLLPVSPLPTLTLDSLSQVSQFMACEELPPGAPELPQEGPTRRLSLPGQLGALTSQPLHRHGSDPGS
Acetylcholinesterase (Homo sapiens), sequence (P22303 whole entry, looked up): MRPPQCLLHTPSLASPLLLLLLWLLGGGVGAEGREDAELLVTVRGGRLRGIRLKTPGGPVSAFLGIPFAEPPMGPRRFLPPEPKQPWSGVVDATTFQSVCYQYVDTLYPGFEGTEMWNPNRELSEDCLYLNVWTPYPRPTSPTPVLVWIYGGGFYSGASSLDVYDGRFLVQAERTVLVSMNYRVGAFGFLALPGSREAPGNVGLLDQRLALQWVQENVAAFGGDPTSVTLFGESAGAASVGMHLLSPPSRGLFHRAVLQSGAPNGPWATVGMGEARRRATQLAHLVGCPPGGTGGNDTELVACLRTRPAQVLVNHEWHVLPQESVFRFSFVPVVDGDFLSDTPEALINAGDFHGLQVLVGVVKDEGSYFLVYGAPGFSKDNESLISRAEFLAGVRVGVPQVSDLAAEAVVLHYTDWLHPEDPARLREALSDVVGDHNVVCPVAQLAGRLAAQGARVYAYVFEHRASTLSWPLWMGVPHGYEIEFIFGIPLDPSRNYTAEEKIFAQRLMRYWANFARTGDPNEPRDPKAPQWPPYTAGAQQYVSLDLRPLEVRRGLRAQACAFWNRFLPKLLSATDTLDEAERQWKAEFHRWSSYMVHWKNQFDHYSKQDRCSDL
Cytochrome P450 2C9 (Homo sapiens), sequence (P11712 whole entry, looked up): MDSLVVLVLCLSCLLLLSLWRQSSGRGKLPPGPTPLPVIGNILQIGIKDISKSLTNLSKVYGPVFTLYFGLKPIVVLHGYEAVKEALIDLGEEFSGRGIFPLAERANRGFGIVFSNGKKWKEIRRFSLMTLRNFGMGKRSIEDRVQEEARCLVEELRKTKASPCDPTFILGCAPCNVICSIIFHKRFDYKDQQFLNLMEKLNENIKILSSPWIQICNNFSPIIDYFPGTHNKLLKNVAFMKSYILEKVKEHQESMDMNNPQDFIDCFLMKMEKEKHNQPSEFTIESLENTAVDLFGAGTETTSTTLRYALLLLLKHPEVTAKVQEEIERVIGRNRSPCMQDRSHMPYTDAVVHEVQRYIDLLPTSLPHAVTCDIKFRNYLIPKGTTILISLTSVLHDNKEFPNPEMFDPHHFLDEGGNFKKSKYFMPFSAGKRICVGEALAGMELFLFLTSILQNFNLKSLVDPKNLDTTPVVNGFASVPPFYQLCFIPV

Take `CCNS(=O)(=O)C(F)(F)C(F)(F)C(F)(F)C(F)(F)C(F)(F)C(F)(F)C(F)(F)C(F)(F)F`: the Potency entry in [1], in assay [2], in [3], in assay [4], in assay [5] and in assay [6] was “inactive” throughout. Moreover, the Potency entry in assay [7], in assay [8], in assay [10], in assay [11] and in [12] was “inactive” throughout. For the same compound, the Potency in assay [9] was 1.52 µM (active).
As for `CC(Cc1ccc2c(c1)OCO2)NO` (stereo unspecified), the Potency entry in assay [1], in assay [2], in assay [3], in [4], in assay [5] and in assay [7] was “inactive” each time. The Potency entry in assay [8] and in [11] was “inactive” throughout. In addition, the Potency is 38.6 µM (active) in assay [13], 48.6 µM (active) in assay [14], 34.4 µM (active) in [9] and 6.11 µM (active) in assay [10].
Consider `C=CCBr`, for which the Potency entry in assay [1], in assay [2], in assay [3], in assay [4], in assay [5] and in [6] was “inactive” in each case. The Potency entry in assay [7], in assay [8], in assay [9], in assay [11] and in [12] was “inactive” throughout.
Take `Nc1nc(N)nc(Cl)n1`: the Potency result in [1], in [2], in [3], in assay [4], in [5] and in [6] was “inactive” each time. In addition, the Potency entry in assay [7], in assay [8], in assay [13], in [9], in [11] and in assay [12] was “inactive” in each case.
On to `CCC1COC(Cn2cncn2)(c2ccc(Cl)cc2Cl)O1` (stereo unspecified), for which the Potency entry in assay [1], in assay [2], in [3], in [5], in assay [6] and in [7] was “inactive” each time. The Potency entry in [8] and in [11] was “inactive” each time. The Potency in assay [4] is 19.3 µM (active); in [14], 0.317 µM (active); in assay [9], 6.33 µM (active); in assay [10] it was 28.3 µM (active); in [12], 0.0894 µM (active).
Consider `COC(=O)C(C)N(C(=O)c1ccco1)c1c(C)cccc1C` (stereo unspecified), for which the Potency entry in assay [1], in [2], in assay [3], in assay [5], in [7] and in assay [8] was “inactive” each time. Further, the Potency result in [13], in assay [11] and in assay [12] was “inactive” in each case. Further, the figures for the Potency in assay [4], in assay [14] and in assay [9] were 10.9 µM (active), 11.2 µM (active) and 31.7 µM (active), respectively.
Regarding `CC(O)C(=O)[O][Hg][c]1ccccc1` (stereo unspecified), the Potency result in assay [1], in assay [2], in [4], in assay [5], in assay [6] and in assay [8] was “inactive” throughout. The Potency is 4.86 µM (active) in [3]; 79.6 µM (active) in assay [7]; 6.33 µM (active) in [14]; 1.78 µM (active) in [9]; 17.8 µM (active) in [10]; 17.4 µM (active) in assay [11]. Besides, the Potency in assay [12] was 6.33 µM (active).
In the case of `C[C@@H]1CC2=CC(=O)CC[C@@H]2[C@H]2CC[C@@]3(C)[C@@H](CC[C@]3(C)O)[C@@H]21`, the Potency result in assay [1], in [2], in assay [3], in assay [4], in [5] and in [6] was “inactive” each time. Also, the Potency result in assay [7], in assay [8], in assay [13] and in assay [11] was “inactive” each time. In addition, the Potency in assay [14] was 8.71 µM (active).
Regarding `CC1CN1` (stereo unspecified), the Potency entry in assay [1], in [2], in [3], in assay [4], in [5] and in assay [7] was “inactive” throughout. The Potency entry in assay [8], in [9], in assay [11] and in [12] was “inactive” in each case.

These data come from PubChem BioAssay (Tox21).
